Inconclusive results are not listed. Entries that show only a call come without a potency. Active and inactive are the calls of the source. The call rests on the fitted dose curve; in most records, active means well fitted curve in the direction sought with a large enough effect; inconclusive means small, poorly fitted or top-dose-only effect, or another doubt; inactive means no such curve, though single readings can be large; an effect the other way counts as inactive or inconclusive.
The compounds below were run against Aldehyde dehydrogenase, mitochondrial (Homo sapiens) (UniProt P05091) (assay: qHTS for Inhibitors of the Aldehyde Dehydrogenase Family (ALDH2) Primary screen (AID 2061308; further: nearly all actives have a fitted effect of over 55% in size)). Details: ALDH2 enzyme inhibition qHTS, 1536-well; series mostly up to 56 µM.

SMILES | Potency
COc1c2c(nc3occc13)C(CC=C(C)C)(OC)C(O)CC2 (stereo not given) | inactive
Fc1ccccc1-c1nc2ccn(Cc3ccc(-c4ccc(C(F)(F)F)cc4C(F)(F)F)nn3)cc-2n1 | inactive
COC(=O)C(CC1(OC(=O)C(C)C)c2ccccc2N2C(=O)C(C)(C)N(O)C21)n1cnc2ccccc2c1=O (stereo not given) | inactive
O=C(Nc1ccn(Cc2c(F)cccc2C(F)(F)F)n1)c1c(F)cccc1F | inactive
OCC(CO)(CO)NCC(O)Cn1c2ccc(Cl)cc2c2cc(Cl)ccc21 (stereo not given) | inactive
CC#C[C@@H](CC(=O)O)c1ccc(OCc2ccc(CN3CCC4(C=Cc5ccccc54)CC3)s2)cc1 | inactive

The compounds below were run against Retinaldehyde dehydrogenase 3 (Homo sapiens) (UniProt P47895) (assay: qHTS for Inhibitors of the Aldehyde Dehydrogenase Family (ALDH1A3) Primary screen (AID 2061315)). Details: ALDH inhibition qHTS; series mostly up to 56 µM.

SMILES | activity change, negative = inhibition | Potency
CC1(C)CC[C@]2(C(=O)O[C@@H]3O[C@H](CO[C@@H]4O[C@H](CO)[C@@H](O)[C@H](O)[C@H]4O[C@@H]4O[C@H](CO)[C@@H](O)[C@H](O)[C@H]4O)[C@@H](O)[C@H](O[C@@H]4O[C@H](CO)[C@@H](O)[C@H](O)[C@H]4O)[C@H]3O)CC[C@]3(C)C(=CCC4[C@@]5(C)CC[C@@H](O)[C@@](C)(C(=O)O[C@@H]6O[C@H](CO)[C@@H](O)[C@H](O)[C@H]6O)C5CC[C@]43C)[C@@H]2C1 (stereo not given in full) | 9.33% [at 11.2 µM] (inactive) | 
C[C@@H]1CC[C@H]2C(C)(C)[C@H](O)[C@H](O)C[C@]2(C)[C@@]12Cc1c(O)cc3c(c1O2)CNC3=O |  | inactive
COC1CC(O[C@H]2CC[C@@]3(C)C(=CC[C@]4(O)C3[C@H](O)[C@@H](O)[C@]3(C)[C@@H]([C@H](C)O)CC[C@@]34O)C2)OC(C)C1OC1CC(OC)C(OC2CC(OC)C(OC3OC(C)C(OC4OC(CO)C(O)C(O)C4O)C(OC)C3O)C(C)O2)C(C)O1 (stereo not given in full) |  | inactive
CC(=O)OC1C(OC(=O)c2ccccc2)C2C(=C(C)CCC2(C)C)C23CCC(C)(C2)C(=O)CC13 (stereo not given) |  | inactive
CC(C)=CCc1cc2c(cc1O)OC[C@H]1c3ccc(O)cc3O[C@@H]21 |  | inactive
CS/C=C/C(=O)O[C@@H]1CCC2=CC(=O)C(=C(C)C)C[C@]2(C)[C@H]1C |  | inactive
CC(=O)NC(C(=O)OC1CCC(C)(C)C2CC=C3C(=O)OCC3(O)C12C)C(C)C (stereo not given) |  | inactive
CO[C@H]1C[C@@H]2CC[C@@H](C)[C@@](O)(O2)C(=O)C(=O)N2CCCC[C@H]2C(=O)O[C@H]([C@H](C)C[C@@H]2CC[C@H](n3cnnn3)[C@H](OC)C2)CC(=O)[C@H](C)/C=C(\C)[C@@H](O)[C@@H](OC)C(=O)[C@H](C)C[C@H](C)/C=C/C=C/C=C/1C |  | inactive
C=C(C(=O)O)C1CCC2(C)CCC(O)C(C)(O)C2C1 (stereo not given) |  | inactive
C=C1C(OC(C)=O)C(=O)C2C(C)(C)C(OC(C)=O)CCC2(C)C1CC(OC(C)=O)/C(C)=C/COC(C)=O (stereo not given) |  | inactive
C=CC(C)(O)CC/C=C(\C)C(=O)OC1C(O)C(CO)OC(OC(=O)C23CCC(C)(C)CC2C2=CCC4C5(C)CCC(OC6OC(COC7OCC(OC(C)=O)C(O)C7OC7OC(COC(C)=O)C(O)C(O)C7OC(C)=O)C(O)C(O)C6OC6OCC(O)C(O)C6O)C(C)(C)C5CCC4(C)C2(C)C(O)C3O)C1OC1OCC(OC2OCC(O)C(OC3OCC(O)C(O)C3O)C2O)C(O)C1O (stereo not given) | 12.6% [at 11.2 µM] (inactive) | 
CCc1cc(CC[C@]2(C3CCCC3)CC(O)=C(Cc3nc4nc(C)cc(C)n4n3)C(=O)O2)cc(CC)n1 |  | inactive
CC(=O)c1ccc(OCC(=O)N2CCCCC2)cc1 |  | inactive
C[C@@H]1C[C@H](O[C@@H]2O[C@H](CO[C@@H]3OC[C@](O)(CO)[C@H]3O)[C@@H](O)[C@H](O)[C@H]2O)CC(C)(C)[C@H]1/C=C/[C@@H](C)O |  | inactive
C=C1CC[C@@H]2[C@](C)(CC[C@H](O)[C@@]2(C)CCC=C(C)C)[C@@H]1Cc1c[nH]c2ccccc12 |  | inactive
C/C=C(/C)C(=O)OC1CC(C)(C)CC2C3=CCC4C5(C)CCC(OC6OC(C)C(OC7OC(C(=O)O)C(O)C(OC8OC(CO)C(O)C(O)C8OC8OC(CO)C(O)C(O)C8O)C7O)C(O)C6O)C(C)(C)C5CCC4(C)C3(C)C(OC(=O)/C=C/C=C/C=C/CCC)C(OC(C)=O)C12CO (stereo not given) | 9.07% [at 11.2 µM] (inactive) | 
C=CCc1ccc(OC(C)Cc2ccc(OC)c(OC)c2)c(OC)c1 (stereo not given) |  | inactive
CC(=O)OC1CC2C(C)(C)C(=O)C=CC2(C)C2CC(=O)C3=C(CCC3C3=CC(O)OC3=O)C12C (stereo not given) |  | inactive
CC1C(O)C(O)C2C(C(=O)OCCc3ccc(O)cc3)=COC(O[C@@H]3O[C@H](CO)[C@@H](O)[C@H](O)[C@H]3O)C12 (stereo not given in full) |  | inactive

From PubChem BioAssay (NCATS)
